Our source for the Potency values is PubChem BioAssay (NCATS).

Records with an inconclusive call do not appear. Calls of active or inactive are those of the source. The call rests on the fitted dose curve; in most records, active means well fitted inhibition curve with a large enough effect; inconclusive means small, poorly fitted or top-dose-only effect; inactive means flat fitted curve, though single readings scatter.

Holding throughout (assay): qHTS profiling for inhibitors of Plasmodium falciparum proliferation (AID 504749); further: nearly all actives have a fitted effect of over 60% in size
Settings in all cases: P. falciparum in erythrocytes, SYBR Green DNA, 72 h; series mostly up to 28.7 µM
For orientation: qHTS replaces the single test concentration by a dilution series.

Assay [1] deals with JCK. An outline of the steps:
(§1)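 Each compound contacts P. falciparum-infected red blood cells for 72 h at 37 C; lysis buffer (Tris, EDTA, saponin, Triton X, SYBR Green I) is added and fluorescence measured next morning; values normalized to controls.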

The subject of assay [2] is PC15. A digest of the protocol: as §1
Assay [3] concerns HB3. An outline of the steps:
as §1

Assay [4] relates to P94_40. An outline of the steps:
as §1

In assay [5] the test system is PAD. A digest of the protocol: as §1
The subject of assay [6] is FAB9. A digest of the protocol: as §1
The test system of assay [7] is GB4. An outline of the steps: as §1
Assay [8] relates to ICS. An outline of the steps: as §1
Assay [9] deals with N140. An outline of the steps:
as §1

In assay [10] the test system is P93_24. An outline of the steps: as §1
Potency means the concentration at half of the fitted maximal effect.

Regarding `CCCC(=O)OC[C@@H](OC(=O)CCC)[C@@H](OC(=O)CCC)[C@H](Cn1c2nc(=O)[nH]c(=O)c-2nc2cc(C)c(C)cc21)OC(=O)CCC`, the Potency result in assay [1] and in assay [2] was “inactive” in each case.
Turning to `O=C(O)c1cc(O)c(O)c(O)c1`, the Potency entry in assay [3], in assay [4], in assay [5] and in [2] was “inactive” each time.
Consider `O=C(OCc1ccccc1)c1ccccc1`, for which the Potency entry in assay [6], in assay [7], in assay [3], in assay [8], in assay [1] and in [9] was “inactive” in each case. The Potency entry in [10], in assay [4], in [5] and in assay [2] was “inactive” throughout.
As for `COc1cc(/C=C/C(=O)CC(=O)/C=C/c2ccc(O)c(OC)c2)ccc1O`, the Potency entry in assay [6] and in assay [1] was “inactive” throughout. Besides, in assay [7], the Potency was 12 µM (active).
Consider `c1ccc2sc(SN3CCOCC3)nc2c1`, for which the Potency result in assay [6], in assay [7], in assay [3], in assay [1], in assay [4] and in assay [2] was “inactive” in each case. The Potency in assay [8] was 12.6 µM (active).
For `Cc1[nH]cnc1CN1CCc2c(c3ccccc3n2C)C1=O`, the Potency entry in assay [6], in assay [7], in assay [3], in assay [8], in assay [1] and in assay [9] was “inactive” each time. In addition, the Potency result in assay [10], in assay [4], in assay [5] and in assay [2] was “inactive” in each case.
In the case of `C=C(Nc1ccc(OCC)cc1)Nc1ccc(OCC)cc1`, the Potency result in assay [6], in [3], in assay [8], in assay [1], in assay [9] and in assay [10] was “inactive” throughout. The Potency result in [4], in [5] and in assay [2] was “inactive” in each case.
Regarding `O=C(CCN1CCN(CCO)CC1)N1c2ccccc2Sc2ccc(C(F)(F)F)cc21`, the Potency entry in assay [6], in assay [1] and in assay [5] was “inactive” each time. Besides, the figures for the Potency in assay [8], in assay [9] and in assay [10] were 11.2 µM (active), 12.6 µM (active) and 12.6 µM (active), respectively.
Consider `CC1(C)S[C@@H]2[C@H](NC(=O)[C@H](NC(=O)N3CCN(S(C)(=O)=O)C3=O)c3ccccc3)C(=O)N2[C@H]1C(=O)O`, for which the Potency entry in assay [6], in assay [7], in assay [3], in [8], in assay [1] and in assay [9] was “inactive” each time. Moreover, the Potency entry in [10], in assay [4], in assay [5] and in assay [2] was “inactive” in each case.
As to `Cc1cc(O)c2ccccc2c1O`, the Potency entry in assay [6], in assay [3], in [1], in [9], in assay [10] and in [4] was “inactive” each time. Moreover, the Potency entry in [5] and in assay [2] was “inactive” each time.
`C[S+](CC[C@H](N)C(=O)O)C[C@H]1O[C@@H](n2cnc3c(N)ncnc32)[C@H](O)[C@@H]1O` (stereo not given in full): the Potency result in assay [6], in [7], in assay [3], in assay [8], in [1] and in assay [2] was “inactive” throughout. In assay [9], the Potency is 1 µM (active).
Regarding `CC(=O)[C@]1(O)Cc2c(O)c3c(c(O)c2[C@@H](O[C@H]2C[C@H](N)[C@H](O)[C@H](C)O2)C1)C(=O)c1c(O)cccc1C3=O`, the Potency was 4.78 µM (active) in assay [7]; 7.94 µM (active) in assay [3]; 2 µM (active) in assay [8]; 11.2 µM (active) in [1]; 10 µM (active) in [9]; 7.94 µM (active) in assay [10]. The Potency was 10 µM (active) in assay [4], 12.6 µM (active) in assay [5] and 7.94 µM (active) in assay [2].
On to `O=C1CN(/N=C/c2ccc(-c3ccc([N+](=O)[O-])cc3)o2)C(=O)N1`, for which the Potency entry in assay [6], in [3], in assay [8], in assay [1], in [9] and in assay [4] was “inactive” each time. Also, the Potency entry in assay [5] and in assay [2] was “inactive” throughout.
Turning to `COC(=O)C1=C(C)NC(C)=C(C(=O)OCC(C)C)C1c1ccccc1[N+](=O)[O-]` (stereo not given), the Potency is 12 µM (active) in [7], 3.55 µM (active) in assay [8] and 10 µM (active) in assay [10].
For the compound `O=C(Nc1ccc(C(=O)O)c(O)c1)c1ccccc1`, the Potency entry in assay [6], in [7], in [3], in [8], in [1] and in [9] was “inactive” in each case. Besides, the Potency entry in assay [4], in [5] and in assay [2] was “inactive” in each case.
Take `Clc1ccccc1-c1nc(-c2ccncc2)no1`: the Potency result in [6], in [7], in assay [3], in assay [1] and in assay [4] was “inactive” each time.
Take `CN1[C@@H](CC(=O)c2ccccc2)CCC[C@H]1C[C@H](O)c1ccccc1`: the Potency result in assay [6] and in assay [3] was “inactive” in each case. Also, the Potency in assay [7] is 10.7 µM (active); in assay [8] it was 11.2 µM (active); in assay [9] it was 17.8 µM (active); in assay [4], 11.2 µM (active).
As to `CC(N)C(=O)OC(C)(C)Cc1ccc(Cl)cc1` (stereo not given), the Potency entry in assay [6], in assay [3], in assay [1] and in assay [5] was “inactive” each time. Moreover, in assay [7], the Potency was 5.36 µM (active).
As to `CCCCCCCCCCCC(=O)[O][Sn]([CH2]CCC)([CH2]CCC)[O]C(=O)CCCCCCCCCCC`, the Potency entry in assay [6], in assay [7], in [3], in assay [1], in assay [9] and in assay [10] was “inactive” in each case. The Potency result in assay [4], in [5] and in [2] was “inactive” throughout.
Consider `COc1cc(/C=C/C(=O)N2CCN(CC(=O)N3CCCC3)CC2)cc(OC)c1OC`, for which the Potency entry in [6], in [7], in assay [3], in assay [1], in assay [4] and in assay [2] was “inactive” each time. For the same compound, the Potency in [8] was 11.2 µM (active).
For the compound `CCOc1ccc2nc(S(N)(=O)=O)sc2c1`, the Potency result in [6], in [7], in [3], in assay [8], in assay [1] and in assay [9] was “inactive” each time. Further, the Potency result in assay [5] is “inactive”.
As to `CN(C)c1ccc(C(=C2C=CC(=[N+](C)C)C=C2)c2ccccc2)cc1`, the Potency result in [6] and in assay [1] was “inactive” each time. For the same compound, the Potency is 4.26 µM (active) in [7], 11.2 µM (active) in [3], 2.24 µM (active) in assay [8] and 10 µM (active) in assay [10].
